Data: PubChem BioAssay AID1159580 (chemical genetic matrix, 2015)
Among all 5,500 compounds or so, about 2,000 (36%) were called active. Inconclusive results (about 18%) are left out. Cut-off read from the data, not from the text of the source: active = normalized growth mostly below about 0.91 (no sharp cut-off); inconclusive = no clear call, values can overlap the other calls; inactive = mostly above about 0.92. The list shows a part of the results.

Test: chemical genetic growth profiling, strain panel (AID 1159580);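 note: tested at 20 µM; growth read once vehicle control cultures reached saturation at 30 °C; 1 = growth at the plate median or of vehicle wells; lower values mean less growth of the strain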
Details: S. cerevisiae deletion strains, growth OD

Measured: normalized growth

c1ccc2c(Cc3c[nH]c4ccccc34)c[nH]c2c1
inactive: locus YDL005C, strain med2, active compounds read low 0.939 | locus YDR069C, strain doa4, active compounds read low 1 | locus YGL167C, strain pmr1, active compounds read low 0.958 | locus YLR357W, strain rsc2, active compounds read low 0.876 | locus YPL106C, strain sse1, active compounds read low 1
active: locus YAL021C, strain ccr4, active compounds read low 0.848 | locus YAL026C, strain drs2, active compounds read low 0.263 | locus YAL030W, strain snc1, active compounds read low 0.785 | locus YBL061C, strain skt5, active compounds read low 0.51 | locus YBR009C, strain hhf1, active compounds read low 0.341 | locus YBR023C, strain chs3, active compounds read low 0.523 | locus YBR171W, strain sec66, active compounds read low 0.515 | locus YBR231C, strain swc5, active compounds read low 0.501 | locus YBR279W, strain paf1, active compounds read low 0.496 | locus YCL011C, strain gbp2, active compounds read low 0.319 | locus YCL016C, strain dcc1, active compounds read low 0.543 | locus YCL069W, strain vba3, active compounds read low 0.364 | locus YCR088W, strain abp1, active compounds read low 0.632 | locus YDL040C, strain nat1, active compounds read low 0.784 | locus YDR001C, strain nth1, active compounds read low 0.824 | locus YDR137W, strain rgp1, active compounds read low 0.331 | locus YDR159W, strain sac3, active compounds read low 0.547 | locus YDR195W, strain ref2 1.24 [resistant] | locus YDR297W, strain sur2, active compounds read low 0.704 | locus YDR334W, strain swr1, active compounds read low 0.459 | locus YDR335W, strain msn5, active compounds read low 0.501 | locus YDR392W, strain spt3, active compounds read low 0.11 | locus YEL003W, strain gim4, active compounds read low 0.282 | locus YEL037C, strain rad23, active compounds read low 0.779 | locus YEL061C, strain CIN8 (second series), active compounds read low 0.413 | locus YER015W, strain faa2, active compounds read low 0.443 | locus YER016W, strain bim1, active compounds read low 0.681 | locus YER111C, strain swi4, active compounds read low 0.455 | locus YER155C, strain BEM2 (second series), active compounds read low 0.147 | locus YFR010W, strain ubp6, active compounds read low 0.836 | locus YGL173C, strain kem1, active compounds read low 0.765 | locus YGL227W, strain vid30, active compounds read low 0.154 | locus YGL240W, strain doc1, active compounds read low 0.68 | locus YGL253W, strain hxk2, active compounds read low 0.348 | locus YHR013C, strain ard1, active compounds read low 0.617 | locus YHR027C, strain rpn1, active compounds read low 0.615 | locus YHR030C, strain SLT2, active compounds read low 0.428 | locus YHR079C, strain IRE1, active compounds read low 0.531 | locus YHR142W, strain chs7, active compounds read low 0.202 | locus YJL092W, strain hpr5, active compounds read low 0.635 | locus YJL095W, strain BCK1 (second series), active compounds read low 0.47 | locus YJL095W, strain BCK1, active compounds read low 0.528 | locus YJL115W, strain asf1, active compounds read low 0.811 | locus YJL129C, strain trk1, active compounds read low 0.518 | locus YJL154C, strain vps35, active compounds read low 0.794 | locus YJL164C, strain tpk1, active compounds read low 0.429 | locus YJL166W, strain qcr8, active compounds read low 0.356 | locus YJR066W, strain TOR1, active compounds read low 0.54 | locus YKL160W, strain elf1, active compounds read low 0.388 | locus YKR026C, strain gcn3, active compounds read low 0.763 | locus YKR091W, strain srl3, active compounds read low 0.802 | locus YLL001W, strain dnm1, active compounds read low 0.421 | locus YLL026W, active compounds read low 0.469 | locus YLL041C, strain sdh2, active compounds read low 0.758 | locus YLR027C, strain aat2, active compounds read low 0.446 | locus YLR113W, strain HOG1, active compounds read low 0.648 | locus YLR221C, strain rsa3, active compounds read low 0.343 | locus YLR258W, strain gsy2, active compounds read low 0.722 | locus YLR262C, strain YPT6 (second series), active compounds read low 0.348 | locus YLR320W, strain mms22, active compounds read low 0.235 | locus YLR342W, strain FKS1, active compounds read low 0.518 | locus YLR370C, strain arc18, active compounds read low 0.57 | locus YLR384C, strain iki3, active compounds read low 0.829 | locus YML120C, strain ndi1, active compounds read low 0.324 | locus YMR058W, strain fet3, active compounds read low 0.322 | locus YMR125W, strain sto1, active compounds read low 0.469 | locus YMR129W, active compounds read low 0.647 | locus YMR205C, strain PFK2, active compounds read low 0.506 | locus YMR231W, strain pep5, active compounds read low 0.249 | locus YNL071W, strain lat1, active compounds read low 0.106 | locus YNL183C, strain NPR1, active compounds read low 0.593 | locus YNL209W, strain ssb2, active compounds read low 0.644 | locus YNL248C, strain rpa49, active compounds read low 0.629 | locus YNL322C, strain KRE1 (second series), active compounds read low 0.73 | locus YNR049C, strain mso1, active compounds read low 0.674 | locus YOR001W, strain rrp6, active compounds read low 0.531 | locus YOR070C, strain gyp1, active compounds read low 0.379 | locus YOR080W, strain dia2, active compounds read low 0.772 | locus YOR083W, strain WHI5, active compounds read low 0.419 | locus YOR106W, strain vam3, active compounds read low 0.43 | locus YOR231W, strain MKK1, active compounds read low 0.511 | locus YOR265W, strain rbl2, active compounds read low 0.534 | locus YOR270C, strain vph1, active compounds read low 0.338 | locus YOR290C, strain snf2, active compounds read low 0.219 | locus YPL051W, strain arl3, active compounds read low 0.264 | locus YPL078C, strain atp4, active compounds read low 0.363 | locus YPL240C, strain hsp82, active compounds read low 0.63 | locus YPL256C, strain CLN2, active compounds read low 0.652
